From PubChem BioAssay
This is a sample that favours compounds with a hit; in the whole collection about 1.3% have one here.
NCOA2 inhibitor – human SRC2 (NCOA2) inhibition; HEK293 GAL4-SRC2 luciferase reporter, luminescence; actives 0.17% (n = 370,000); Q15596; inhibition, % at 9 µM;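 active means inhibition above the mean inhibition of all tested compounds plus 3 SD, set per campaign, cut at about 52% in these data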;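 further: 0% = DMSO treated cells and 100% = cells given Gossypol at 36 µM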
Gli-Sufu antag – blocks Gli-Sufu signaling in a luciferase reporter. Sufu-KO-LIGHT fibroblasts, Gli luciferase reporter luminescence. inhibition, % at 5 µM. actives 0.74% (n = 340,000);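 active means inhibition above about 55%, limit read from the data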;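 further: 0% = DMSO-treated cells and 100% = wells with medium but no cells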
SRC3 inh – inhibitors of human steroid receptor coactivator 3 (SRC3); actives 0.17% (n = 360,000); inhibition, % at 3.6 µM; HEK293 GAL4-SRC3 luciferase reporter, luminescence; AID 588352;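 active means inhibition above a per-campaign cutoff, the mean of all compounds plus 3 SD, cut at about 60% in these data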;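 further: 0% = DMSO-treated cells and 100% = gossypol-treated cells at 36 µM; higher means less SRC3-driven luciferase light from the GAL4 reporter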
NR5A2 inv ag – inverse agonists of human LRH-1 (NR5A2); O00482; inhibition, % at 3.6 µM; HEK293T StAR-luciferase reporter, LRH-1 transfected, 24 h; actives 0.13% (n = 360,000); AID 602396;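 active means inhibition above the mean inhibition of all tested compounds plus 3 SD, cut at about 73% in these data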;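 further: 0% = DMSO wells and 100% = reporter-only cells lacking LRH-1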
NCOA1 inh – inhibits human SRC1 coactivator. actives 0.12% (n = 360,000). HEK293 GAL4-SRC1 luciferase reporter, luminescence. inhibition, % at 3.6 µM. Q15788;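 active means inhibition above the campaign mean plus 3 SD, with each screening campaign given its own cutoff, cut at about 60% in these data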;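 further: 0% = DMSO treated cells and 100% = gossypol at 36 µM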
COUP-TFII inh – inhibitors of human COUP-TFII (NR2F2). P24468. HEK293T NGFI-A luciferase reporter, luminescence. inhibition, % at 8.6 µM. actives 0.7% (n = 370,000);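 active means inhibition above a per-plate cutoff, mean inhibition of test wells between control levels plus 3 SD, cut at about 38% in these data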;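 further: cells cotransfected with COUP-TFII expression vector driving the NGFI-A reporter; 0% = median of COUP-TF2 test wells and 100% = reporter-only cells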
Target sequence (P24468 whole entry, looked up): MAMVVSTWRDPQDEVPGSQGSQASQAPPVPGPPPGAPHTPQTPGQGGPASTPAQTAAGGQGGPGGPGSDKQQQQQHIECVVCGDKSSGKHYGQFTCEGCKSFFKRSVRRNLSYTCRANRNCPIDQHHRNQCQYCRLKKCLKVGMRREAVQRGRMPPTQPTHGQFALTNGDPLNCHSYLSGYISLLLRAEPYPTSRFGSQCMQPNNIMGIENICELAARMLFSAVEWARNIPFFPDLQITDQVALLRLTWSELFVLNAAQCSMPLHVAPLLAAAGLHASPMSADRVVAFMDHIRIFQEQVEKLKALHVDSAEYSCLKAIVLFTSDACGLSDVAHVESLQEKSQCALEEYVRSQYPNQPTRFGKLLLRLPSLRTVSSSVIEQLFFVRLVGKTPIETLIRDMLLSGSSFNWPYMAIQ
Gli antag conf – confirmation of Gli-SUFU pathway antagonists | shares compounds with Gli-Sufu antag | Sufu-KO-LIGHT cells, Gli luciferase reporter, luminescence | inhibition, % at 5 µM | actives 40% (n = 2,500);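 active means mean inhibition at 5 µM reaching about 45%, limit read from the data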;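 further: plate controls were DMSO-treated cells for no effect and wells lacking cells for full effect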
SufuKO cytotox – counter-screen for Gli-SUFU antagonists: cytotoxicity. actives 32% (n = 2,500). shares compounds with Gli-Sufu antag. Sufu-KO-LIGHT cells cytotoxicity, ATP luminescence. cytotoxicity, % at 5 µM. AID 651994;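 active means mean cytotoxicity at 5 µM above about 25%, limit read from the data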;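 further: cells exposed to compound overnight for roughly 16 to 18 hours; plate controls were DMSO wells with cells for no effect and medium without cells for full effect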
Wnt3a cs – inhibits Wnt3a reporter, counter-screen for Gli-SUFU antagonists | inhibition, % at 6.25 µM | AID 651995 | Wnt-LIGHT cells, Wnt3a-driven luciferase reporter, luminescence | actives 20% (n = 2,500) | shares compounds with Gli-Sufu antag;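 active means mean inhibition above about 25%, limit read from the data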
Gal4-VP16 ctr – VP16 inhibition counter-screen for COUP-TFII | AID 687007 | shares compounds with COUP-TFII inh | HEK293 Gal4-VP16 luciferase reporter, luminescence | actives 25% (n = 2,500) | inhibition, % at 8.5 µM; in the data active means inhibition above about 13%
COUP-TFII conf – COUP-TFII (NR2F2) inhibition, confirmation assay; inhibition, % at 8.5 µM; shares compounds with COUP-TFII inh; actives 45% (n = 2,500); AID 687008; HEK293 NGFI-A luciferase reporter, luminescence;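 active means mean inhibition over three repeats above a set limit taken from the earlier primary screen, cut at about 38% in these data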;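 further: 100% = cells given the luciferase reporter alone without the COUP-TF2 vector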
The depositor's hits bear a star; · = no result given; ! = repeats disagree.

SMILES | NCOA2 inhibitor | Gli-Sufu antag | SRC3 inh | NR5A2 inv ag | NCOA1 inh | COUP-TFII inh | Gli antag conf | SufuKO cytotox | Wnt3a cs | Gal4-VP16 ctr | COUP-TFII conf
COc1ccc(N(Cc2ccccc2)C(=O)CSc2nnc(Cn3nnc4ccccc43)o2)cc1 | -2.4 | 5.3 | 23.8 | 10.3 | -32.7 | 12.2 | · | · | · | · | ·
CCN(CC(=O)Nc1cc(Cl)ccc1C)C(=O)CSCc1c(C)noc1C | 2.0 | 51.6 | 10.2 | 2.4 | 5.4 | 1.2 | 12.7 | 21.8 | -10.1 | · | ·
S=c1[nH]nc(CSCc2ccccc2Cl)n1C1CCCCC1 | 27.6 | 52.2 | 9.2 | 3.8 | 8.7 | 4.2 | 30.3 | 20.1 | -0.2 | · | ·
CCCCn1cnc2c(=O)[nH]ccc21 | -6.0 | · | · | · | · | -20.2 | · | · | · | · | ·
O=C1N(Cc2ccccc2)c2ccccc2C12CCCc1oc(CCc3ccccc3)nc12 (stereo unspecified) | 25.9 | · | · | · | · | -9.2 | · | · | · | · | ·
COc1ccc(-c2nc(CN3CCN(c4ncnc5ccccc45)CC3)c(C)o2)c(OC)c1 | 25.1 | 59.7* | 4.4 | 17.0 | 12.4 | 52.1* | 35.0 | 8.9 | -3.2 | -2.7 | 39.6*
O=C(Cc1ccc(Cl)cc1Cl)Nc1ccncc1 | 17.8 | 50.7 | 20.4 | 58.3 | 8.2 | 49.9* | 43.3 | 16.4 | 22.3 | -1.6 | 37.0
Cc1nc2ccccn2c1C(=O)NNS(=O)(=O)c1ccc(C(C)(C)C)cc1 | 3.5 | 50.7 | 13.3 | 22.0 | 13.5 | 45.9* | 47.8* | 27.3* | 6.2 | 2.9 | 33.5
COCCC(=O)Nc1ccc2c(c1)CN(C(=O)CSC)CC2 | 11.3 | 1.6 | 18.1 | 5.7 | -4.0 | -15.9 | · | · | · | · | ·
COc1ccc(C2=Nn3c([n+](C)c4ccccc43)SC2)cc1 | -31.3 | 81.4* | 54.3 | 67.1 | 37.5 | 73.1* | 85.9* | 17.3 | 39.6* | 9.8 | 65.4*
Cc1ccc(S(=O)(=O)N2CCC(=O)N(CCOCc3ccc(C(F)(F)F)cc3)CC2)cc1 | 14.3 | 52.0 | 10.6 | 17.6 | 10.9 | 51.3* | 29.8 | 13.4 | -29.1 | 0.0 | 38.1*
COc1ccc2c(c1)CCCC21SC(NC(C)=O)=NN1C(C)=O (stereo unspecified) | -3.7 | 51.3 | 17.3 | 1.4 | -50.6 | 10.8 | 25.6 | 15.3 | 10.1 | · | ·
CC1=C(C(=O)OCc2ccc3c(c2)OCO3)C(c2ccccc2OCc2ccccc2)NC(=O)N1 (stereo unspecified) | 1.3 | 10.0 | 16.8 | 14.2 | 18.6 | 21.5 | · | · | · | · | ·
COc1ccccc1CCNC(=O)C(=O)NCCC1CCCCN1S(=O)(=O)c1ccccc1 (stereo unspecified) | -4.6 | 32.2 | -4.9 | -2.1 | -9.8 | 0.1 | · | · | · | · | ·
Cc1nn(-c2ccccc2)c(C)c1/C=N/NC(=O)c1cc(-c2ccc(Br)s2)[nH]n1 | -24.4 | 1.6 | 9.5 | -1.6 | -4.6 | 5.3 | · | · | · | · | ·
O=C(Nc1ccncc1)c1ccc(-c2ccccc2)cc1 | -35.0 | 57.8* | 8.0 | -8.1 | -30.7 | 62.0* | 55.0* | 23.5 | -84.3 | -87.4 | 33.1
CCC1=C(CC2NCCc3ccccc32)CC2c3cc(OC)c(OC)cc3CCN2C1 (stereo unspecified) | 55.1* | 52.7 | 82.5* | 87.9* | 73.1* | 67.1* | 59.6* | 5.1 | 85.4* | -13.4 | 54.4*
CC(=O)Nc1ccc(S(=O)(=O)Nc2c(C)n(C)n(-c3ccccc3)c2=O)cc1 | 18.2 | 3.2 | 14.3 | 4.3 | -1.9 | 4.9 | · | · | · | · | ·
Cc1cccc(C(=O)N2CCc3cc(-c4nc(NC(=O)CN5CCCC5)sc4C)ccc32)c1 | -13.3 | -17.1 | 13.9 | 23.0 | -3.4 | 1.9 | · | · | · | · | ·
CCOc1ccc(-n2c(-c3ccccc3)c[n+]3c2CCC3)cc1 | 17.4 | 84.6* | 26.4 | 35.9 | 9.1 | 55.1* | 87.9* | 33.0* | 41.3* | -4.4 | 30.5
CC12CCC(=O)C=C1CCC1C2CCC2(C)C(c3csc(N)n3)CCC12 (stereo unspecified) | 37.5 | 58.2* | 19.2 | 27.4 | 23.5 | 56.9* | 61.8* | 39.8* | 46.3* | 9.5 | 44.8*
CN(Cc1cccc(F)c1)C(=O)c1cccc(S(=O)(=O)N2CCN(Cc3ccccc3)CC2)c1 | 9.1 | 7.2 | 0.3 | -8.4 | -24.1 | -14.5 | · | · | · | · | ·
O=C(N[C@@H](Cc1cccnc1)C(=O)N1CCC[C@H]1C(=O)NC1CCCC1)c1ccc(Cl)c(Cl)c1 | -8.7 | · | · | · | · | 0.8 | · | · | · | · | ·
Cc1cc(C)cc(NC(=S)N(CCN(C)C)C(C)c2cccnc2)c1 (stereo unspecified) | -21.2 | 50.4 | 11.6 | 4.5 | -17.2 | -10.4 | 16.8 | 12.3 | -30.9 | · | ·
CCOC(=O)N1CCN(c2ncnc3c2[nH]c2ccc(F)cc23)CC1 | -22.7 | 76.5* | 21.4 | 23.0 | 12.9 | 63.7* | 74.8* | 26.9* | -6.5 | -1.6 | 39.7*
SMILES | NCOA2 inhibitor | Gli-Sufu antag | SRC3 inh | NR5A2 inv ag | NCOA1 inh | COUP-TFII inh | Gli antag conf | SufuKO cytotox | Wnt3a cs | Gal4-VP16 ctr | COUP-TFII conf
COc1ccc(-c2c[n+]3c(n2-c2ccccc2)SCC3)cc1 | 13.8 | 75.7* | 39.1 | 25.1 | 26.1 | 56.8* | 79.7* | 25.1* | 42.1* | 9.7 | 29.2
O=C(Cc1ccc(Cl)cc1Cl)Nc1ccncc1Cl | 21.4 | 73.0* | 21.4 | 60.2 | 26.7 | 40.4* | 49.3* | 22.9 | 31.8* | 4.9 | 42.2*
CCCCOc1ncnc2c1[nH]c1ccc(F)cc12 | -4.4 | 58.0* | -2.0 | 9.1 | 2.8 | 55.9* | 55.8* | 28.8* | 12.3 | -83.9 | 28.8
CC(=O)c1c(C)[nH]c(C(=O)OCCCCN2C(=O)c3ccccc3C2=O)c1C | 20.0 | 68.2* | 30.3 | 10.7 | 16.1 | 52.9* | 66.0* | 32.1* | 15.7 | -0.3 | 60.5*
CN1/C(=C\P(=O)(N(C)C)N(C)C)C(C)(C)c2ccccc21 | 5.0 | 76.0* | 11.5 | 25.8 | 4.2 | 45.6* | 70.4* | 29.9* | 28.6* | -5.9 | -0.2
O=C1CCN(S(=O)(=O)c2ccccc2)CCN1CCOCc1ccc(C(F)(F)F)cc1 | 25.4 | 8.5 | -2.6 | 5.5 | 13.4 | 20.5 | · | · | · | · | ·
Cc1nc2ccccn2c1C(=O)NC1CCCc2ccccc21 (stereo unspecified) | 18.5 | 55.6* | 18.7 | 26.9 | 19.3 | 42.0* | 31.6 | 4.5 | 11.2 | 3.8 | 37.0
Cc1ccc(Cn2cc(COC(=O)NCC(C)C)nn2)cc1 | -15.9 | · | · | · | · | -19.1 | · | · | · | · | ·
Cc1ccc(-c2c[n+]3c(n2-c2ccccc2)SCC3)cc1 | 13.8 | 83.7* | 42.4 | 29.2 | 22.1 | 64.9* | 82.8* | 22.7 | 38.3* | -0.2 | 24.9
Cc1cc(NC2CCCCC2)nc(NCc2ccccc2)n1 | -21.8 | 79.5* | 32.9 | 5.1 | 16.9 | 52.4* | 57.8* | 33.5* | 17.3 | -2.0 | 18.9
